{"source": "PubChem BioAssay (EPA / NIEHS)", "key": {"[1]": {"target": "rat Gamma-Aminobutyric Acid Type B Receptor (GABBR), Gabbr1 (gene 81657) (UniProt Q9Z0U4)", "sequence (Q9Z0U4 whole entry, looked up)": "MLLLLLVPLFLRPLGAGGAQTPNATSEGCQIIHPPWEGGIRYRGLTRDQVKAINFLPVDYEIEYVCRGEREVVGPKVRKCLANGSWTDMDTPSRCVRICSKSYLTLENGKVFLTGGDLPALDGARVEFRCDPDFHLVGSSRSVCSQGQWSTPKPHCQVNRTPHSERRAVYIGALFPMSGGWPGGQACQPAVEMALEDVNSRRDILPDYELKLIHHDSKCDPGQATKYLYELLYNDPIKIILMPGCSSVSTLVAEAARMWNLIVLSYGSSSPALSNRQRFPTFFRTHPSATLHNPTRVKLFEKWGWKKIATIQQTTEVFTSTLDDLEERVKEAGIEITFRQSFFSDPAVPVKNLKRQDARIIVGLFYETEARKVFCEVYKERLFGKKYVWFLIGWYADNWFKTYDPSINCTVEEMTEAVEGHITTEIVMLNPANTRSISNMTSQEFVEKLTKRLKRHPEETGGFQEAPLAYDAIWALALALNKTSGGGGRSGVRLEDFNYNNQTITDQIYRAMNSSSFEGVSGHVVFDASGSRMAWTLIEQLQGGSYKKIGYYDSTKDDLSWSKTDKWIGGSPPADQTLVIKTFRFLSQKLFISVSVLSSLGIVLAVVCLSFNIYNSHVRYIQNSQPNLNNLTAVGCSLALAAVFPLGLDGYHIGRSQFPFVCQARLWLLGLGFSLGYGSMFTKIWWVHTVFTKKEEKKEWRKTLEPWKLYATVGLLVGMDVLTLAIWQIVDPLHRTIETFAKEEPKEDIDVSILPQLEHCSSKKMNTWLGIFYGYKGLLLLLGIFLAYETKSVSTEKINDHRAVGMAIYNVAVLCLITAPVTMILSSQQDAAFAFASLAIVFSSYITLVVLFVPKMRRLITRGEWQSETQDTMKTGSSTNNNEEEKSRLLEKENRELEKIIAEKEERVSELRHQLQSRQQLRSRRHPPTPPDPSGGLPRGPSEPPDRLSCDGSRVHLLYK", "experiment": "NVS_GPCR_rGABBR: NovaScreen (NVS) G Protein-Coupled Receptor Assay for rat Gamma-Aminobutyric Acid Type B Receptor (GABBR) (AID 2283301)", "in_short": "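Radioligand displacement on rat cortical membranes, 1 h, filter-based scintillation counting. Primary screen at 25 uM in duplicate; compounds passing threshold re-tested in concentration-response up to 50 uM; loss of binding fitted against DMSO.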"}, "[2]": {"target": "rat Glutamate, AMPA Site (AMPA), Gria1 (gene 50592) (UniProt P19490)", "sequence (P19490 whole entry, looked up)": "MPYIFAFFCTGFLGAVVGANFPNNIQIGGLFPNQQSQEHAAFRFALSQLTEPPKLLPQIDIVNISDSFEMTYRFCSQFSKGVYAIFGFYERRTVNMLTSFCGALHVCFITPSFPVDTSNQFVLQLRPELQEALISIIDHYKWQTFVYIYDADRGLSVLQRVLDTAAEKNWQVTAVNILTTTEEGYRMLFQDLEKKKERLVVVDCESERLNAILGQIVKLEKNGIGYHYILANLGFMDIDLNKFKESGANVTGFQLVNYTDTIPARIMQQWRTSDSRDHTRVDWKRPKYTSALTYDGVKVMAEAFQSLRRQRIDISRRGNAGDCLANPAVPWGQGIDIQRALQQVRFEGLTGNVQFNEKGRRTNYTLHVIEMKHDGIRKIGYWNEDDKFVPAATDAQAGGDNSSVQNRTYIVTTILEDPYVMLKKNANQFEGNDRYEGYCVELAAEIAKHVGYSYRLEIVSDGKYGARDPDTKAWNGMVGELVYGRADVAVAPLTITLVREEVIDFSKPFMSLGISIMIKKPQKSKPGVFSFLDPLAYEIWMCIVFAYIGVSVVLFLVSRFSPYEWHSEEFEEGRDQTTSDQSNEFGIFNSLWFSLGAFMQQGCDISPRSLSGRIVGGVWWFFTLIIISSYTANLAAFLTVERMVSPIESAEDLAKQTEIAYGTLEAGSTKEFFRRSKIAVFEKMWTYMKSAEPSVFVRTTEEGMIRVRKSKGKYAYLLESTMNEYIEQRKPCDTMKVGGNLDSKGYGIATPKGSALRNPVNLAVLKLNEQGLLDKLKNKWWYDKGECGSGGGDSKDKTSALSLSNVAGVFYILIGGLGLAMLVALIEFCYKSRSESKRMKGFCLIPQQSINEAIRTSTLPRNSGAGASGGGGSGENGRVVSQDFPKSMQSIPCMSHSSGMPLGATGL", "experiment": "NVS_LGIC_rAMPA: NovaScreen (NVS) Ligand-Gated Ion Channel Assay for rat Glutamate, AMPA Site (AMPA) (AID 2283324)", "in_short": "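Rat forebrain membranes; radioligand binding read 1 h after dosing by filtration and scintillation counting. Duplicate single-point screen at 25 uM, then concentration-response to 50 uM for threshold hits (e.g. 30% inhibition); loss of signal vs DMSO.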"}, "[3]": {"target": "rat Histamine Receptor (H3), Hrh3 (gene 85268) (UniProt Q9QYN8)", "sequence (Q9QYN8 whole entry, looked up)": "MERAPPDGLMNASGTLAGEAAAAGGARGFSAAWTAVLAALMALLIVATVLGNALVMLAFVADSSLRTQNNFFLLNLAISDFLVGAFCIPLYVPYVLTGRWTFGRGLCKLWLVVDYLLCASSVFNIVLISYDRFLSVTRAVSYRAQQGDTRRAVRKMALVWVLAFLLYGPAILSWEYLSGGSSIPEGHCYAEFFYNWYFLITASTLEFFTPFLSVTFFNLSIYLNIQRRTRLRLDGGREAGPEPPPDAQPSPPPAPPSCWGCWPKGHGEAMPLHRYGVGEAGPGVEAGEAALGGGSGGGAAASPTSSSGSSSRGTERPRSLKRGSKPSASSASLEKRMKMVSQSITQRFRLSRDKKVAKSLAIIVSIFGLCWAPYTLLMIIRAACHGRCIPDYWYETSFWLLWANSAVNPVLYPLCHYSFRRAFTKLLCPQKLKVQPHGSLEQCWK", "experiment": "NVS_GPCR_rH3: NovaScreen (NVS) G Protein-Coupled Receptor Assay for rat Histamine Receptor (H3) (AID 2283303)", "in_short": "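Rat forebrain membranes incubated 1 h with compound; radioligand displacement measured by filter-based scintillation counting. Single-concentration duplicates at 25 µM, then concentration-response up to 50 µM, relative to DMSO.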"}, "[4]": {"target": "rat Vasopressin 1 Receptor (V1), Avpr1a (gene 25107) (UniProt P30560)", "sequence (P30560 whole entry, looked up)": "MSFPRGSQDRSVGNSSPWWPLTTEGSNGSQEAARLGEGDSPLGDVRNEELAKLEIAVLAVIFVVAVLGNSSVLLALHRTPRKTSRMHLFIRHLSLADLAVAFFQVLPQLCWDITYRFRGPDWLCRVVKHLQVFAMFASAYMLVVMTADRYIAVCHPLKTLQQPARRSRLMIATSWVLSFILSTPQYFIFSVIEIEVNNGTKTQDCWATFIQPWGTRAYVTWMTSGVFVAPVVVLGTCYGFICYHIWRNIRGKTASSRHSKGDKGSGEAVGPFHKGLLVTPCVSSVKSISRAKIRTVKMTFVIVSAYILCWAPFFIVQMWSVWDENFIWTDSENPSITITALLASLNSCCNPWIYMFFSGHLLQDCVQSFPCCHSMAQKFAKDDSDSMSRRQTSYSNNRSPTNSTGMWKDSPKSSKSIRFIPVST", "experiment": "NVS_GPCR_rV1: NovaScreen (NVS) G Protein-Coupled Receptor Assay for rat Vasopressin 1 Receptor (V1) (AID 2283316)", "in_short": "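Radioligand binding on rat liver membranes, 1.5 h incubation, filter-based scintillation counting. Single 25 uM screen in duplicate; chemicals meeting threshold (e.g. 30% inhibition) run in concentration-response up to 50 uM.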"}, "[5]": {"target": "bovine Gamma-Aminobutyric Acid Type A Receptor BDZ, alpha 5 site (GABARa5), GABRA5 (gene 523515) (UniProt Q08E50)", "sequence (Q08E50 whole entry, looked up)": "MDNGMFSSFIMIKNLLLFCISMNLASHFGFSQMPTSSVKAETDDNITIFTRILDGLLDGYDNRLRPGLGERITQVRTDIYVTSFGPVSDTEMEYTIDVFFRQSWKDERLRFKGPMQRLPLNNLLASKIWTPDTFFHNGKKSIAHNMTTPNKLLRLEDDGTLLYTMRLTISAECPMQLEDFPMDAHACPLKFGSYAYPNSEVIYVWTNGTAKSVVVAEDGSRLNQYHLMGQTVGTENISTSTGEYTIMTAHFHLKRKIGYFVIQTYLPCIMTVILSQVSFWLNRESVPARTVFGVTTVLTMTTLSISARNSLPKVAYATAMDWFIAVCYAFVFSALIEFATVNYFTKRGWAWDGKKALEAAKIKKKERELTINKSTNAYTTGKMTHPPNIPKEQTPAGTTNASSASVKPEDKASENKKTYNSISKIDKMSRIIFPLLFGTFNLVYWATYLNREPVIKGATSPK", "experiment": "NVS_LGIC_bGABARa5: NovaScreen (NVS) Ligand-Gated Ion Channel Assay for bovine Gamma-Aminobutyric Acid Type A Receptor BDZ, alpha 5 site (GABARa5) (AID 2283323)", "in_short": "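Radioligand competitive displacement binding on bovine hippocampal membranes, read 1 hr after dosing by filter-based scintillation counting. Primary screen at 25 uM in duplicate; actives (e.g. ≥30% inhibition) then run in concentration-response up to 50 uM.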"}, "NCBI gene 24521": {"test_system": "NCBI gene 24521", "experiment": "NVS_IC_rKATPCh: NovaScreen (NVS) Ion Channel Assay for rat Potassium Channel, ATP-Sensitive (KATPCh) (AID 2283319)", "in_short": "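Rat cortical membranes; radioligand binding at ATP-sensitive K channel site, filter-based scintillation counting 2 h after dosing. Single-point duplicate screen at 25 uM, hits rerun in concentration-response up to 50 uM; loss of signal versus DMSO.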"}, "[6]": {"target": "rat Glutamate, NMDA Agonist Site (GluNMDA), Grin1 (gene 24408) (UniProt P35439)", "experiment": "NVS_LGIC_rGluNMDA_Agonist: NovaScreen (NVS) Ligand-Gated Ion Channel Assay for rat Glutamate, NMDA Agonist Site (GluNMDA) (AID 2283327)", "in_short": "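Rat forebrain membranes, radioligand binding in the agonist-site protocol; 1 h after dosing; filter-based scintillation counting. Single-concentration duplicate screen at 25 uM, then concentration-response up to 50 uM for actives; gain-of-signal vs DMSO.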"}, "[7]": {"target": "rat Somatostatin Receptor (SST), Sstr1 (gene 25033) (UniProt P28646)", "sequence (P28646 whole entry, looked up)": "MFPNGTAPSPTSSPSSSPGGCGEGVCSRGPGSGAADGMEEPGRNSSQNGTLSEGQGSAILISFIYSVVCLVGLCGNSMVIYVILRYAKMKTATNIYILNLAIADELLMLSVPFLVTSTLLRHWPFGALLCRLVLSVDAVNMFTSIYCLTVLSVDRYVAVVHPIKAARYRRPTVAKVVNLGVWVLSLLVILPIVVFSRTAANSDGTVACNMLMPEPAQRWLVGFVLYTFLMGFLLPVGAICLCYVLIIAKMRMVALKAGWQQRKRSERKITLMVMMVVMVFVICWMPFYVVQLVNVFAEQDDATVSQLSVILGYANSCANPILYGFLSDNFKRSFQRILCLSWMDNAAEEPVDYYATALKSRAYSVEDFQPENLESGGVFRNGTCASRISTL", "experiment": "NVS_GPCR_rSST: NovaScreen (NVS) G Protein-Coupled Receptor Assay for rat Somatostatin Receptor (SST) (AID 2283314)", "in_short": "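Rat forebrain membranes; radioligand displacement read by filter-based scintillation counting 1 h after dosing. Primary screen in duplicate at 25 uM. Actives (e.g., 30% inhibition) were rerun as concentration-response to 50 uM max and fitted against DMSO.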"}, "[8]": {"target": "rat Neonicotinoid receptor (NNR), Chrna7 (gene 25302) (UniProt Q05941)", "sequence (Q05941 whole entry, looked up)": "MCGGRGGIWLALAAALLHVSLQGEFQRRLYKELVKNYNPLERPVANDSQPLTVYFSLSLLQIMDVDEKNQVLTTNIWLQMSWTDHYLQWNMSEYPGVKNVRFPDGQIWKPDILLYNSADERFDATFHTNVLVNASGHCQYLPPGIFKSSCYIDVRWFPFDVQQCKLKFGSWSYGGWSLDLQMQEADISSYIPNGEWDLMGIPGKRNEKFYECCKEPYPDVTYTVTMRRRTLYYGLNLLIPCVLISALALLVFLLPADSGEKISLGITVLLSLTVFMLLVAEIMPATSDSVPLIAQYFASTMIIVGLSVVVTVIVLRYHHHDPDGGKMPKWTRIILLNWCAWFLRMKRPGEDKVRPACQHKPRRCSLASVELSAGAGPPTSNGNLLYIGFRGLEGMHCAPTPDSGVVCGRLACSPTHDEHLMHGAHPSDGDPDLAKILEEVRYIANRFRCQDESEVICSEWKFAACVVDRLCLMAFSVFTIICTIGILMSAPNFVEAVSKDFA", "experiment": "NVS_LGIC_rNNR_BungSens: NovaScreen (NVS) Ligand-Gated Ion Channel Assay for rat Neonicotinoid receptor (NNR) (AID 2283315)", "in_short": "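Radioligand displacement binding on rat cortical membranes, 2.5 h incubation, filtration and scintillation counting. Loss of specific binding fitted relative to DMSO.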"}, "[9]": {"target": "rat Opioid Receptor, Non-selective Binding, Oprm1 (gene 25601) (UniProt P33535)", "sequence (P33535 whole entry, looked up)": "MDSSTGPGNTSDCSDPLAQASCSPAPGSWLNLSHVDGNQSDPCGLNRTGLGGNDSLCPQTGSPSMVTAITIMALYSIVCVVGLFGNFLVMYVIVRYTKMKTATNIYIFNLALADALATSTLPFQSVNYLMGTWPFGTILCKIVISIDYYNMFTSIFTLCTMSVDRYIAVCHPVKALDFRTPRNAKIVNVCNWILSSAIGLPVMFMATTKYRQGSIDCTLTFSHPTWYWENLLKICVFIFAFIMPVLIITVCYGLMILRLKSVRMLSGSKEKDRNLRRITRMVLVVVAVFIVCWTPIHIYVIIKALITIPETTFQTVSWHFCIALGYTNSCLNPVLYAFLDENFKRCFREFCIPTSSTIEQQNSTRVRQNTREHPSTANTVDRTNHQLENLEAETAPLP", "experiment": "NVS_GPCR_rOpiate_NonSelective: NovaScreen (NVS) G Protein-Coupled Receptor Assay for rat Opioid Receptor, Non-selective Binding (AID 2283318)", "in_short": "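Rat forebrain membranes, cell-free radioligand binding with filter-based scintillation counting, read 1.5 h after dosing. Primary screen in duplicate at 25 uM; actives retested in concentration series. Loss of signal versus DMSO baseline scored.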"}, "[10]": {"target": "human Constitutive Androstane Receptor (CAR), NR1I3 (gene 9970) (UniProt Q14994)", "sequence (Q14994 whole entry, looked up)": "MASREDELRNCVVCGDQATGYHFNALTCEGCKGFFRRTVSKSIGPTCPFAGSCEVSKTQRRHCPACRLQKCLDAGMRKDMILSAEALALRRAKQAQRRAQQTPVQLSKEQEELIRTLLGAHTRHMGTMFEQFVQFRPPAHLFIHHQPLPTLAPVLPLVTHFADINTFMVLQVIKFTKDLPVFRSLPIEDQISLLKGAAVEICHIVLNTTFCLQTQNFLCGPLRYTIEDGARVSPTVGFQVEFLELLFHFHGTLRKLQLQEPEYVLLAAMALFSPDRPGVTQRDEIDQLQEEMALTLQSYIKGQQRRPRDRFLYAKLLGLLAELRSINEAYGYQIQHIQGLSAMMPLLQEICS", "experiment": "NVS_NR_hCAR_Agonist: NovaScreen (NVS) Nuclear Receptor Binding Assay for human Constitutive Androstane Receptor Agonism (CAR) (AID 2283328)", "in_short": "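Cell-free TR-FRET binding readout with extracted human CAR protein, read 1 h after dosing. Gain of signal fitted against DMSO baseline. Single-concentration duplicates at 25 uM, then concentration-response up to 50 uM for actives.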"}}, "note": "Inconclusive results are not listed. Active and inactive are the calls of the source. The calls were made as follows: active = hit-call score of the fitted dose curve at least 0.9, where 1 is the maximum; inconclusive = response in the unintended direction; inactive = score below 0.9.", "data": [{"compound": "NCCOCCOCCN", "values": [{"measurement": "outcome", "setting": "[1]", "result": "inactive"}]}, {"compound": "Cc1cc(SC2=C(O)C[C@@](CCc3ccc(N)cc3)(C(C)C)OC2=O)c(C(C)(C)C)cc1CO", "values": [{"measurement": "outcome", "setting": "[1]", "result": "inactive"}, {"measurement": "outcome", "setting": "[2]", "result": "inactive"}]}, {"compound": "CN(C)CCCN(C)CCCN(C)C", "values": [{"measurement": "AC50", "setting": "[3]", "result": "25 µM (active)"}]}, {"compound": "O=C(N[C@@H](c1ccccc1)[C@@H]1CCCCN1)c1cccc(C(F)(F)F)c1Cl", "values": [{"measurement": "outcome", "setting": "[3]", "result": "inactive"}]}, {"compound": "CCC(C)N(C)C(=O)c1cc2ccccc2c(-c2ccccc2Cl)n1", "note": "(stereo not drawn)", "values": [{"measurement": "AC50", "setting": "[4]", "result": "7.4 µM (active)"}, {"measurement": "outcome", "setting": "[5]", "result": "inactive"}]}, {"compound": "COc1ccc(OC(F)(F)F)cc1CN[C@H]1CCCN[C@H]1c1ccccc1", "values": [{"measurement": "outcome", "setting": "[4]", "result": "inactive"}, {"measurement": "outcome", "setting": "NCBI gene 24521", "result": "inactive"}, {"measurement": "outcome", "setting": "[2]", "result": "inactive"}]}, {"compound": "CCCCc1nc2cccnc2n1Cc1ccc(-c2ccccc2-c2nnn[nH]2)cc1", "values": [{"measurement": "outcome", "setting": "[5]", "result": "inactive"}]}, {"compound": "CN(C)CCCN1c2ccccc2Sc2ccc(Cl)cc21", "values": [{"measurement": "AC50", "setting": "[6]", "result": "25 µM (active)"}]}, {"compound": "NC(=Nc1ccccc1)Nc1ccccc1", "values": [{"measurement": "outcome", "setting": "[6]", "result": "inactive"}]}, {"compound": "CCCCCCC(C=O)=Cc1ccccc1", "values": [{"measurement": "outcome", "setting": "[7]", "result": "inactive"}]}, {"compound": "CCCC[C@H]1CN(CC2CCOCC2)C(=O)OC12CCN(C1(C)CCN(C(=O)c3c(C)ncnc3C)CC1)CC2", "values": [{"measurement": "AC50", "setting": "[8]", "result": "4.46 µM (active)"}]}, {"compound": "O=C(O)c1cccnc1", "values": [{"measurement": "outcome", "setting": "[8]", "result": "inactive"}]}, {"compound": "CC(=O)O[C@]1(C(C)=O)CC[C@H]2[C@@H]3C=C(Cl)C4=CC(=O)[C@@H]5C[C@@H]5[C@]4(C)[C@H]3CC[C@@]21C", "values": [{"measurement": "AC50", "setting": "[9]", "result": "0.353 µM (active)"}]}, {"compound": "CO[C@@H]1COCC[C@@H]1N[C@@H]1CC[C@@](C(=O)N2CCc3ncc(C(F)(F)F)cc3C2)(C(C)C)C1", "values": [{"measurement": "AC50", "setting": "[9]", "result": "25 µM (active)"}]}, {"compound": "CCOCCOCCO", "values": [{"measurement": "outcome", "setting": "NCBI gene 24521", "result": "inactive"}]}, {"compound": "Cc1cc(Cc2ccc(N)c(C)c2)ccc1N", "values": [{"measurement": "outcome", "setting": "NCBI gene 24521", "result": "inactive"}]}, {"compound": "CC(C)c1cccc(C(C)C)c1NC(=O)NS(=O)(=O)c1cc(C(C)(C)O)co1", "values": [{"measurement": "outcome", "setting": "[5]", "result": "inactive"}]}, {"compound": "COc1ccc(C(=O)Nc2nc3ccccc3c(NCc3ccccc3)c2C#N)cc1", "values": [{"measurement": "outcome", "setting": "[5]", "result": "inactive"}]}, {"compound": "CC(C)OC(=O)C(C)(C)Oc1ccc(C(=O)c2ccc(Cl)cc2)cc1", "values": [{"measurement": "outcome", "setting": "[10]", "result": "inactive"}]}]}
